# Whole data set: some 33,000 sequences, median “E-score (-0.5 to 0.5)” near -0.011, cut for the highest 2% near 0.28. Shown is part of a subset that was picked to be rich in the highest values.
# Molecular target: T1, Gcr1 (UniProt P07261)
# T1 sequence: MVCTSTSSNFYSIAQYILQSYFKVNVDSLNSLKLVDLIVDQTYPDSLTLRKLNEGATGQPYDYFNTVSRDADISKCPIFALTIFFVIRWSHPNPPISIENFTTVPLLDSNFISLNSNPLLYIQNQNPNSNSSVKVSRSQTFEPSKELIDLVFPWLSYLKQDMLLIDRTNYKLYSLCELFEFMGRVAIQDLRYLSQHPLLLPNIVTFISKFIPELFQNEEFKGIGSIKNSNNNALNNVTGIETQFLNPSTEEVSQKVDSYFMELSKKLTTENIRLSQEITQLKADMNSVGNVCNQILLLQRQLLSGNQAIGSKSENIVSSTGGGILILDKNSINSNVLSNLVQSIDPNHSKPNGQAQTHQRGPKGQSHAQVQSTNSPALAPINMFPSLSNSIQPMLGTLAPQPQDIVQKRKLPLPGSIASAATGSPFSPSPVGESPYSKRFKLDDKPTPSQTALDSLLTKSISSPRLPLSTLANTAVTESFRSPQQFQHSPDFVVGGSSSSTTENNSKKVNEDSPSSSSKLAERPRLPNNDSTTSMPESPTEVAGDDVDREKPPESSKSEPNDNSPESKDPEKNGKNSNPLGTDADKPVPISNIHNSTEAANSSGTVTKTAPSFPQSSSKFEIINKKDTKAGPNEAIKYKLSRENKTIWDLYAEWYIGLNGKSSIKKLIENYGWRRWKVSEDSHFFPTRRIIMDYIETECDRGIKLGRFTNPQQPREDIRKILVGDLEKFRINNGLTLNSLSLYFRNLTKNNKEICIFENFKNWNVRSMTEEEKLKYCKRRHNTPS
# Assay: PBM E-score (8-mer binding enrichment) (E-score (-0.5 to 0.5)); higher = stronger / more preferred TF binding
# Settings: protein concentration: 100 nM; construct: GST-full length
# Method in brief: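 Full-length yeast transcription factors or their DNA-binding domains, GST-tagged and expressed with PURExpress, were applied at about 100-200 nM to universal all-10-mer Agilent arrays. These arrays had been made double-stranded by primer extension on fresh or once-stripped slides. Detection used fluorescent anti-GST, normalisation used masliner, and E-scores for ungapped eight-base words pooled with reverse complements came from the Universal PBM Analysis Suite.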
row,Sequence,PBM E-score
1,CATTTAAA,0.287
2,CGGTGCCA,0.00263
3,CGCGGGGA,0.0382
4,AGGGATCC,0.286
5,CTGGAATC,0.407
6,AGTCCCGA,-0.15
7,CGTAGTGA,-0.043
8,CGCCCTAG,0.143
9,GGATGCCA,0.454
10,AGAGCATG,-0.0857
11,CGGCAGCA,-0.0108
12,AAACCTAA,0.0813
13,ATTCAGGA,0.282
14,CGGGGCCC,0.219
15,CAAGGAAG,0.143
16,AGTTTAAT,0.0173
17,GAGCGAAC,-0.28
18,ACGCAGAT,0.151
19,CCTATTGC,-0.0151
20,CCCGATGA,-0.0833
21,GGAGCCCC,0.265
22,GACTGTCA,-0.154

row,Sequence,PBM E-score
1,CCTTCCAG,0.0686
2,CGGGCATA,-0.232
3,GAGATCCA,0.174
4,AAACAGGC,-0.117
5,ATAGAGGA,0.346
6,AGGTTCCG,0.205
7,CAGGATGG,-0.132
8,CTAGCTTA,-0.172
9,CGGGTGCA,0.0724
10,CCGTCCTA,-0.158
11,GGCATTTA,-0.124
12,TATTGGAA,0.288
13,AACACCCA,-0.0911
14,AGCACTAA,-0.0258
15,AGTCCAGA,-0.0665
16,TAAAGAAA,0.162
17,ATTCCTGC,0.048
18,CAGAACCG,0.106
19,AGGGCTCC,0.143
20,CGAACACC,-0.135
21,CGGAAGAA,-0.0973
22,GCGTCCAA,0.372

row,Sequence,PBM E-score
1,AGCGTCAC,-0.078
2,CACCAAGG,0.0974
3,TCAGCTAA,-0.225
4,CAGAAGCC,0.306
5,GGGGATAC,0.0984
6,AGGAATCG,0.294
7,TCGCCTAA,0.0844
8,AGGCGCTC,-0.0859
9,TGCGTCCA,0.0639
10,AACGCAGC,0.0364
11,CACTCCCG,-0.134
12,AGGCAATC,-0.245
13,ACAAGCCA,-0.275
14,CGTGGAAC,-0.113
15,ATGGATGG,-0.034
16,TGAGCACA,-0.235
17,AGACGCTC,0.185
18,GACCCCCC,-0.241
19,AGACGCCC,0.259
20,CGAGGGGC,0.0171
21,CGCACCCC,0.0174
22,ATTCAGGG,0.123

row,Sequence,PBM E-score
1,ACCGGACG,0.32
2,GCGGCGCC,0.324
3,CAGCAACC,0.287
4,ATGGTTCC,0.0654
5,AGTGGATA,0.0533
6,TTCAGAAA,0.12
7,CAAATCGG,0.0561
8,ATGGAATG,-0.00503
9,CTTATAAC,-0.0336
10,ATGGATGC,0.389
11,ATATTTAA,0.111
12,ATATACTA,0.174
13,ATTAGGCC,-0.116
14,GACTAACC,-0.136
15,AACCACTA,0.241
16,AACAGGAA,0.334
17,ATTTCGGA,0.285
18,GAATCCCC,0.0893
19,CTTTGGAC,-0.147
20,AATGGGAT,0.28
21,AGGGAAGG,-0.218
22,CTAAACGC,0.0998

row,Sequence,PBM E-score
1,AGATTCAG,0.117
2,ACGTCCAA,0.00712
3,GCCACAAA,0.0996
4,GTTCCAGA,0.257
5,GTAGGCCA,-0.106
6,CGAACCAC,0.0103
7,CTGGCATA,0.0454
8,ATTCGAAT,0.0645
9,GGTTCCTA,0.342
10,TCATCCAA,-0.114
11,CAGATAGA,0.0277
12,ATTTTGGG,0.274
13,AAGGCGCC,0.258
14,CGAATGGC,0.137
15,ATCCAAAA,0.282
16,CCTAGAGG,0.0618
17,TACCACTA,0.365
18,AGTGGACA,-0.0203
19,CAGTTCGG,0.0773
20,GCTTCTTA,0.338
21,AAGGCTGA,-0.141
